Measurements published in PubChem BioAssay AID868 (SRMLSC, 2007).
In all, about 190,000 compounds went through this assay and about 3,500 (1.8%) were called active. Only a selection was taken, and actives are over-represented in it overall. Values without a mark were called inactive.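 The calls were made as follows: active = inhibition above a set limit, 3 SD over mean compound inhibition (cut at about 8.4% in these data); inactive = the rest.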

Assay: RAM signaling blockers in budding yeast – dse1pr::URA3 reporter, 5-FOA selection, primary screen (AID 868);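 also: 0% = DMSO-only wells with no growth and 100% = 10 µM 1-NA-PP1 full growth; inhibition rescues growth on 5-FOA so higher OD means more RAM inhibition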
Settings: S. cerevisiae dse1pr::URA3 reporter, 5-FOA growth OD615, 2 d; at 50 µM; active compounds read high; analog-sensitive cbk1-as2 kinase mutant strain

SMILES | inhibition
N#Cc1c(C(F)(F)F)cc(-c2ccccc2)nc1SCC(=O)N1CCOCC1 | 0.78%
CC(C)C(=O)Nc1oc(-c2ccccc2)cc1C#N | 1.62%
COc1ccc(/C=C2\SC(=N)N(c3ccc(F)cc3)C2=O)cc1 | 2.04%
CCCSc1nc(NCc2ccco2)c2c3c(sc2n1)COC(C)(CC)C3 (stereo unspecified) | 13.4% (active)
S=c1ccc2ccccc2[nH]1 | -0.88%
O=C1OC(OC(=O)c2ccccc2Br)C(N2CCOCC2)=C1Cl (stereo unspecified) | 1.63%
COCCNC(=O)NC(=O)COC(=O)C1(c2ccc(Cl)cc2)CC1 | 0.14%
CC(C)(C)n1nnnc1C(c1cccs1)N(Cc1cccnc1)CC1CCCO1 (stereo unspecified) | 4.18%
O=C(/C=C/c1ccc(Cl)c([N+](=O)[O-])c1)c1cccnc1 | 1.34%
N#C/C(=C\C1=C(N2CCOCC2)C(=C\c2ccccc2)/CC1)C(=O)Nc1ccccc1F | 11.8% (active)
CCOc1ccc(Oc2nc(C)cc(OC)n2)nn1 | 0.41%
CCNc1nc(-c2cc3ccccc3o2)cs1 | 2.09%
O=C(Nc1ccccc1)N1CCN(C(=O)Nc2ccccc2)CC1 | 2.76%
O=C(N/N=C/c1ccc([N+](=O)[O-])cc1)C(=O)N1CCCC1 | 1.52%
O=C(CSc1nncs1)NC1CCCc2ccccc21 (stereo unspecified) | 0.4%
CC1CC(C)(C)NC(=S)N1CCC(=O)N1CCN(Cc2ccccc2)CC1 (stereo unspecified) | -0.49%
COC(=O)c1cc2nc(-c3ccccc3)cc(C(F)(F)F)n2n1 | 4.75%
Cc1c(CN2CCC(C)CC2)c(=O)n(-c2ccccc2)n1C | 0.66%
O=C(COC(=O)Cn1cnc2ccccc2c1=O)NCc1ccccc1Cl | 0%
CN(C)c1ccc(C(=S)N2CCN(C(=S)Nc3ccc(Cl)cc3)CC2)cc1 | 4%
Cc1cc(/C=C2/C(=N)N3C(=NC2=O)SN=C3S(C)(=O)=O)c(C)n1-c1ccccc1 | 4.35%

SMILES | inhibition
COc1ccc(/C=C/C(=O)OCC(=O)Nc2cccc(Oc3ccccc3)c2)c(OC)c1 | 16.7% (active)
Cc1cc(C)n2nc(C(=O)N(C)C(c3ccccc3)c3ccccc3)nc2n1 | 2.14%
COc1ccc(C(=O)CSc2nnc(COc3ccccc3)n2Cc2ccco2)cc1 | 9.29% (active)
CN1C(=O)/C(=N/OC(=O)c2ccccc2Br)c2ccccc21 | 4.91%
COc1cccc(-c2nn(C)c3sc(C(=O)N4CCN(c5ccccc5)CC4)cc23)c1 | 8.94% (active)
COc1ccc(Cl)cc1NC(=O)CNc1ccccc1F | -1.15%
COC(=O)c1sc(NC(=O)c2csc3c2CCCC3)nc1C | 3.89%
COc1ccc2c(c1)CCc1c(C(=O)N3CCc4ccccc4C3)noc1-2 | 12.2% (active)
CCSc1nc(-c2ccc(OC)cc2)cc(-c2ccc(OC)cc2)c1C#N | 6.16%
O=C(Nc1ccn(Cc2ccccc2)n1)c1cccc(F)c1 | 0%
COc1ccccc1Cn1c(=S)[nH]c2cc(C(=O)N3CCN(C)CC3)ccc2c1=O | 2.83%
O=C1/C(=C/c2ccc3c(c2)OCO3)CCC/C1=C\c1ccc2c(c1)OCO2 | 11.6% (active)
COCCn1c(C)cc(C(=O)COC(=O)/C=C/c2cccc(OC)c2)c1C | 8.25%
Cc1ccc(N(C(=O)C(F)(F)F)C(C(=O)NC2CCCCC2)c2ccncc2)cc1C (stereo unspecified) | 4.82%
CC(=O)Nc1ccccc1NC(=O)c1cc(C)cc(C)c1 | 1.49%
O=c1c(-c2ccccc2)cnc2n1CCS2 | 0.49%
O=C1/C(=C/c2cccs2)CCc2ccccc21 | -0.39%
COc1ccc(-c2noc(-c3cccc(OC)c3OC)n2)cc1OC | 8.94% (active)
CC(/C=N/NC(=O)c1cc(-c2ccc3ccccc3c2)n[nH]1)=C\c1ccco1 | 2.36%
CSC1=N/C(=C\c2ccc3c(c2)OCO3)C(=O)S1 | 5.69%
O=C(COC(=O)CC1CC2CCC1C2)NC(=O)NC1CCCC1 (stereo unspecified) | 0.76%

SMILES | inhibition
COc1ccc(C2C=C(c3ccc(Br)cc3)Nc3nc(NS(C)(=O)=O)nn32)cc1 (stereo unspecified) | 13.4% (active)
CC(C)Oc1ccc(Cc2n[nH]c(=S)n2Cc2ccccc2)cc1Cl | 9.13% (active)
CCCC(C(=O)n1nc(C)cc1C)C(NS(=O)(=O)c1ccc(C)cc1)c1ccccc1 (stereo unspecified) | 11.7% (active)
COc1cc(OC)cc(C(=O)Nc2ccc(S(=O)(=O)Nc3cc(C)on3)cc2)c1 | 3.99%
CC1CCCC(C)N1/N=C/c1ccccc1OC(F)F (stereo unspecified) | -0.37%
COc1cccc(CN2CCNC(=O)C2CC(=O)N(C)CCc2ccccn2)c1 (stereo unspecified) | 0.39%
Cc1cc(/C=C2/SC(=O)N(CC(=O)OC(C)C)C2=O)c(C)n1C | 4.99%
O=C1CCCC2=C1C(c1ccccc1)n1c(s/c(=C/c3cccc(F)c3)c1=O)=N2 (stereo unspecified) | 3.98%
Cc1nccn1CCCNC(=O)CC1C(=O)NCCN1Cc1ccc(Cl)c(F)c1 (stereo unspecified) | -1.07%
CC(=O)c1ccc(N2CCN(C(=O)c3ccc4nc[nH]c4c3)CC2)cc1 | 2.3%
Cc1nc2c(C(=O)NCc3cccs3)cnn2c(C)c1Cc1ccc(F)cc1 | 1.27%
Cc1nn(-c2ccccc2)c(Cl)c1C(=O)Nc1ccccc1 | 6.51%
Cn1c(=O)n(Cc2ccco2)c(=N)c2c3c(sc21)CCCC3 | 1.37%
COc1ccc(C(=O)COC(=O)c2ccc3ccccc3n2)cc1 | -0.53%
O=C1c2cccc(OCC(=O)N3N=C(c4cccs4)CC3c3ccc(F)cc3)c2CCN1Cc1ccccc1 (stereo unspecified) | 9.86% (active)
COc1cc(/C=C2/C(=O)ON=C2C)ccc1OCc1cccc(F)c1 | 1.59%
C=CCN(CC=C)C(=O)COC(=O)c1n[nH]c2ccccc12 | 2.26%
COC(=O)C(C)NC(=O)COc1ccc2ccccc2c1 (stereo unspecified) | 1.01%
CCc1ccc(NC(=O)C(C)OC(=O)/C=C/c2cccc([N+](=O)[O-])c2)cc1 (stereo unspecified) | 2.92%
